Shn3 3UTR inh: reduction of Shn3 3'UTR firefly luciferase signal, primary screen, Schnurri-3 inhibitor project, cell-based, Clone20 osteoblasts, set 2; inhibition, % at 12.5 µM; hit rate 0.52% among 360,000; Clone20 osteoblast Shn3 3'UTR firefly luciferase, 24 h;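 active = mean inhibition of at least 75% with every replicate also reaching 75%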;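 also: 0% = median of neutral control wells and 100% = pilot-screen positive control compound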
MITF TRPM1 inh: inhibitors of MITF-dependent TRPM1 promoter reporter, primary screen, cell-based, SK-MEL-5, single point, luciferase. hit rate 0.83% among 330,000. inhibition, % at 12.5 µM. AID 488899, 2010. SK-MEL-5 TRPM1 promoter luciferase, 24 h;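 active = mean inhibition across replicates of 60% or more, whatever share of single replicates reaches that level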
Peg3 promoter: Peg3 promoter-driven luciferase inhibitors, primary screen, cell-based, HeLa, luciferase luminescence. AID 588405, 2011. HeLa PEG-Prom luciferase reporter, overnight. inhibition, % at 20 µM. hit rate 1.7% among 360,000;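 active = inhibition of at least 50% at 20 µM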
KKLEB tox: cytotoxicity in KKLEB CF airway cells, primary screen, cytotoxicity control for CF NF-kB inhibitor project, cell-based, uHTS, fluorescence assay plates; KKLEB CF airway cells viability, ATPlite luminescence, overnight; active compounds read low; cells stimulated with P. aeruginosa culture filtrate; activity change (cytotoxicity), % at 5 µM; hit rate 0.36% among 360,000;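 active = corrected activity change at or below -50% at 5 µM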
CF NFkB block: inhibitors of PAF-induced NF-kB signaling, primary screen, cell-based, GFP fluorescence, uHTS; KKLEB NF-kB-GFP reporter, GFP fluorescence overnight; inhibition, % at 5 µM; hit rate 0.86% among 360,000; AID 588850, 2011;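 active = at least 50% inhibition at 5 µM, scaled per plate between neutral and stimulator controls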;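 also: PAF is a Pseudomonas aeruginosa culture filtrate used as stimulus; plate controls were PAF-stimulated DMSO wells for no effect and unstimulated DMSO wells for full effect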
HIF-2a block: HIF-2a reporter inhibitors, primary screen, luminescence, 786-0 RCC cells; 786-0 RCC cells HIF-2a reporter, luciferase luminescence, overnight; inhibition, % at 18.8 µM; hit rate 0.72% among 360,000; AID 624352, 2012;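 active = inhibition of the luminescence signal of 40% or more relative to plate controls, in a single-dose primary screen at 18.75 µM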
The depositor's hits bear a star; . = no result given. A selection: hits, their analogues and other compounds. The true share with any hit is near 2.8%.

SMILES | Shn3 3UTR inh | MITF TRPM1 inh | Peg3 promoter | KKLEB tox | CF NFkB block | HIF-2a block
CCCS(=O)(=O)c1c(S(=O)(=O)CCC)c2c(C)cccn2c1C(=O)N/N=C/c1cc(O)cc(O)c1 | 62 | 58 | 53* | 0 | 11 | 10
O=S(=O)(Nc1cc(Sc2ncn[nH]2)c(O)c2ccccc12)c1ccccc1 | 93* | 40 | -5 | 7 | 79* | 3
CCCCN1CC(COCc2ccccc2)Oc2cccc(OCCN3C(=O)[C@@H]4[C@H](C3=O)C3C=C[C@H]4C3)c2S1(=O)=O (stereo not given in full) | 53 | 11 | 59* | -5 | 43 | -14
CC(C)c1ccc(NC(=O)Nc2nc(CN)cs2)cc1 | -48 | . | -270 | 6 | 5 | -52
CCCCn1c(=O)[nH]c(=O)c2c1nc(-c1ccc(OC)c(Br)c1)n2CC(C)C | -7 | -5 | 55* | -18 | 39 | 32
C[C@@H]1CN([C@H](C)CO)S(=O)(=O)c2ccc(Br)cc2O[C@@H]1CN(C)C(=O)Nc1ccc(C(F)(F)F)cc1 | 1 | . | 20 | -17 | 10 | 7
CC(Oc1ccccc1)C(=O)Nc1nc(-c2ccncc2)cs1 (stereo not given) | 15 | -12 | -4 | -32 | 27 | 28
O=c1[nH]c(C2CCN(S(=O)(=O)c3ccccc3F)CC2)nc2c1nnn2Cc1ccc2c(c1)OCCO2 | -5 | 5 | 60* | 9 | 3 | 23
CCN1CCc2c(sc(NC(=O)c3ccc(S(=O)(=O)N4CCCC4)cc3)c2C(=O)NC)C1 | 8 | 74* | 65* | -3 | 4 | 29
COCOc1cc(O)c(C(=O)/C=C/c2ccccc2)c(OCOC)c1 | -2 | 28 | 95* | -3 | 40 | 37
O=C(Nc1ccc(N2CCCC2)cc1)c1ccc(Br)o1 | -89 | -73 | -225 | -6 | -9 | -339
Cc1ccccc1-n1c(SCC(=O)N/N=C/c2c(C)nn(-c3ccccc3)c2C)nc2ccccc2c1=O | 18 | 9 | 54* | 19 | -9 | 15
O=C1c2ccccc2C(=O)c2c1cccc2-n1nnc2ccccc21 | 10 | -1 | 4 | -14 | -10 | 5
CC(C)CN(C(=O)COC(=O)c1ccc([N+](=O)[O-])s1)c1c(N)n(Cc2ccccc2)c(=O)[nH]c1=O | 4 | 60* | -13 | 15 | -3 | -11
O=C(Nc1ccc(Cl)c(Cl)c1)c1ccc(Cl)c(Cl)c1 | -45 | -51 | -127 | -3 | -2 | -272
O=C(COc1ccccc1C(=O)Nc1ccccc1)c1ccc(Br)cc1 | -33 | -4 | -13 | -5 | 10 | -12
O=C(NC(=S)Nc1nc2c(s1)CCCC2)c1ccccc1 | -64 | -30 | -163 | -52* | 44 | -222
CC(=O)c1cccc(NC(=O)/C=C/c2ccc([N+](=O)[O-])s2)c1 | 82 | 92* | 99* | -12 | -20 | -96
Cc1ccc(NC(=O)c2ccc([N+](=O)[O-])o2)cc1C | 50 | 22 | 97* | -63* | 82* | -17
O=C(Nc1oc2ccccc2c(=O)c1-c1ccc(Cl)cc1)c1ccco1 | -12 | 5 | -8 | 6 | -10 | -14
CCC(C)C(NC(=O)C(Cc1ccc(O)cc1)NC(=O)OCc1ccccc1)C(=O)OC (stereo not given) | 7 | . | 0 | 4 | -7 | -2
Cc1cccc(OCC(O)Cn2c(=N)n(CCN3CCCCC3)c3ccccc32)c1 (stereo not given) | 64 | 79* | 95* | -14 | 14 | 25
O=[N+]([O-])c1cccc(/C([O-])=C(/C(=S)Nc2ccccc2)[n+]2ccccc2)c1 | -33 | 0 | -31 | 11 | -14 | -97
O=C(O)Cc1sc(Nc2ccc(Cl)cc2)nc1-c1cccs1 | . | 81* | . | . | . | .
CC(=O)Nc1ccc(S(=O)(=O)N(C)c2ccccc2)cc1 | -2 | -3 | 27 | -6 | 4 | 1
CCN(CC)CC(C)(C)C(=O)/C=C/c1ccc(/C=C/C(=O)C(C)(C)CN(CC)CC)cc1 | 98* | 93* | 102* | -66* | 92* | 91*
O=c1c2cc(Cl)cc(Cl)c2nc2n1CCC2 | 9 | 18 | 25 | 14 | -5 | 15

Assay outcomes (PubChem BioAssay)
